Bioassay records deposited in PubChem by several laboratories.
In the library only some 2% were active in any assay of this set; here they are far more common.
Fh CTSL1 inh = Fasciola hepatica cathepsin L1 inhibitors, primary screen, counter-screen for PFM18AAP inhibitor project, biochemical, QFRET, fluorogenic peptide substrate; recombinant F. hepatica cathepsin L1, Z-Leu-Arg-MCA fluorescence; AID 1906, 2009; 300,000 tested, 0.49% active; inhibition, % at 5.96 µM;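 active = inhibition above the mean of all tested compounds plus 3 SD, set per screening campaign, cut at about 17% in these data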;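 note: 0% = plate median of test compound wells and 100% = 1 µM Z-Phe-Ala-diazomethylketone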
A3G deaminase = APOBEC3G DNA deaminase inhibitors, primary screen, biochemical, fluorescence, single-stranded DNA substrate, uHTS; DNA dC->dU-editing enzyme APOBEC-3G (Homo sapiens), Q9HC16; recombinant A3G, ssDNA deamination FAM/TAMRA fluorescence; inhibition, % at 20 µM; 330,000 tested, 0.28% active; AID 493012, 2011;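 active = inhibition of at least 40% at 20 µM, with no more than 30% in the related APOBEC3A deaminase screen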;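 note: plate controls were DMSO wells with A3G for no effect and wells lacking A3G enzyme for full effect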
APOBEC3A inh = APOBEC3A ssDNA deaminase inhibitors, primary screen, selectivity assay for APOBEC3G inhibitor project, biochemical, FAM/TAMRA oligo cleavage fluorescence. inhibition, % at 20 µM. DNA dC->dU-editing enzyme APOBEC-3A (Homo sapiens), P31941. recombinant A3A, FAM/TAMRA ssDNA deamination fluorescence. 330,000 tested, 0.41% active;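 active = at least 40% inhibition at 20 µM here, with at most 30% in a related deaminase screen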;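 note: plate controls were A3A with DMSO for no effect and wells lacking A3A enzyme for full effect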
Target sequence (P31941 whole entry, looked up): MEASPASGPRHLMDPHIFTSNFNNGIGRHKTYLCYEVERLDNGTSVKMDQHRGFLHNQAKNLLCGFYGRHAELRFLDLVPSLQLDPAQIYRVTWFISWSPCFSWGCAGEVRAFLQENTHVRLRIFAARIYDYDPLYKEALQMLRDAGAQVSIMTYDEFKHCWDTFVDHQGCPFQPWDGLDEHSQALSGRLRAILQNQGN
sPLA2-III inh = human group III sPLA2 inhibitors, primary screen, biochemical, QFRET, BODIPY PC-A2 liposome substrate | Group 3 secretory phospholipase A2 (Homo sapiens), Q9NZ20 | inhibition, % at 12.2 µM | 370,000 tested, 0.56% active | QFRET BODIPY PC-A2 liposome hydrolysis, fluorescence | AID 743126, 2013;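 active = inhibition above mean plus 3 SD of compounds lying within the high and low control bounds, cut at about 19% in these data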;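 note: 0% = median of test compound wells and 100% = no enzyme DMSO wells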
NALP1 yeast inh = NALP1 inflammasome inhibitors in reconstituted yeast, colorimetric, S. cerevisiae, triplicate retest. S. cerevisiae NALP1/ASC/caspase-1 growth, X-gal OD620, 72 h. inhibition, % at 10 µM. 280,000 tested, 0.61% active. AID 2071, 2009; in the data active = inhibition mostly above about 24%, no sharp cut-off; inactive = mostly below about 32%
The depositor's hits bear a star; x = not tested or not shown.

SMILES	Fh CTSL1 inh	A3G deaminase	APOBEC3A inh	sPLA2-III inh	NALP1 yeast inh
CN1C(=O)CC(N2CCC(c3nc4ccccc4s3)CC2)C1=O (stereo not given)	19*	0	3	-3	-15
O=C(CCN1C(=O)C2CC=C(Cl)CC2C1=O)NC1CCCCC1 (stereo not given)	7	1	0	3	42*
CCC1Sc2ccccc2N(CC(=O)NCCC2=CCCCC2)C1=O (stereo not given)	4	-4	-1	0	43*
CCN(CC(=O)NCc1cccs1)C(=O)c1ccc(Cl)c(Cl)c1	x	-6	-6	-3	x
O=C(c1ccco1)N1CCN(C(c2ccccc2F)c2nnnn2CC2CCCO2)CC1 (stereo not given)	3	-2	1	1	15
O=C(Nc1nc2ccccc2[nH]1)c1cccc(S(=O)(=O)N2CCOCC2)c1	0	1	3	17	21
COc1ccccc1CCC(=O)OCC(=O)N1c2ccccc2NC(=O)C1(C)C	x	-4	2	4	x
Cc1ccccc1CN1[C@@H](C)[C@H](c2ccccc2)Oc2cccc(N3CCCC(C)C3)c2S1(=O)=O (stereo not given in full)	x	x	x	2	x
Cc1cccc(NS(=O)(=O)c2ccc3c(c2)NC(=O)CC(=O)N3)c1	-5	-10	-4	-3	3
O=C(NCc1ccco1)/C(=C\C=C\c1ccccc1)NC(=O)c1ccco1	17*	0	2	-3	28
CC(=O)CS(=O)(=O)c1ccc(Oc2ccc(S(=O)(=O)CC(C)=O)cc2)cc1	24*	-4	2	-15	2
COc1cc(OC)c(/C=C2\C(=O)Nc3ccccc32)c(OC)c1	38*	-4	1	-1	x
COc1cccc(-c2cc3nc(-c4ccco4)cc(N4CCN(C(C)=O)CC4)n3n2)c1	x	x	x	-2	x
CC(/C=C/C=C/c1ccccc1)=N\NC(=O)c1cccnc1	22*	-11	-7	1	2
Cc1ccccc1-n1c(SCc2csc(Nc3ccccc3)n2)nnc1-c1cccnc1	-3	3	0	-14	-4
Cc1nc2ccc(C(=O)OCc3ccccc3Br)cc2nc1C	19*	7	2	3	-5
CC(Sc1ccc(Cl)cc1)C(=O)Nc1ccc2c(c1)OCO2 (stereo not given)	2	-4	-5	1	-4
O=C(Oc1ccc(Cl)c2cccnc12)c1cccc([N+](=O)[O-])c1	2	-1	6	1	58*
Oc1oc(-c2ccccc2)nc1/C=N/c1nccs1	45*	-7	-3	5	38
CN(C)CCC1c2ccc(Cl)cc2CCc2cccnc21 (stereo not given) (tested in a mixture with another compound)	-1	-3	-3	-16	40*
CC(=O)O[C@H]1C(=O)[C@@]2(C)[C@H]([C@H](OC(=O)c3ccccc3)[C@]3(O)C[C@H](OC(=O)[C@H](O)[C@@H](NC(=O)c4ccccc4)c4ccccc4)C(C)=C1C3(C)C)[C@]1(OC(C)=O)CO[C@@H]1C[C@@H]2O	19*	-5	4	-11	x
CCC(CNc1cc(OC)cc2cccnc12)NC1CCCCC1 (stereo not given)	86*	x	x	-2	9
Cn1c(=O)c(=O)n(C)c2cc(S(=O)(=O)CCC(=O)Nc3ccc(C(F)(F)F)cc3)ccc21	17*	-3	0	3	31
O=C(COc1ccccc1)NCC1(N2CCCCC2)CCCCC1	28*	-8	-5	0	1
CC(=O)Nc1ccc(NC(=S)NC(=O)C2CC2)cc1	30*	-5	-6	-3	22
SMILES	Fh CTSL1 inh	A3G deaminase	APOBEC3A inh	sPLA2-III inh	NALP1 yeast inh
O=C(CSCc1ccc(F)cc1)N1CCN(c2ccccc2)CC1	-3	-3	1	1	-5
C#CCOCCOCCOCCNc1nc(N2CCN(C(=O)[C@H]([C@@H](C)CC)n3cc([C@@H](N)CO)nn3)CC2)nc(N2CCN(C(=O)[C@H](CCCCN)n3cc([C@@H](N)C(C)CC)nn3)CC2)n1 (stereo not given in full)	4	-4	-1	2	-8
COc1ccc(/C=C/C(=O)NC(=S)NNC(=O)c2cccs2)cc1	-1	-3	-7	8	18
Cc1cccc(S(=O)(=O)N2CCC[C@H]2C(=O)N2CCC[C@@H]2C(=O)NCc2ccccc2)c1	x	x	x	11	x
O=C(N/N=C/c1cc(Br)cc(Cl)c1O)c1ccc2c(c1)OCO2	4	-6	1	19	x
COc1ccc(C=NNC(=S)Nc2ccc(F)cc2)cc1OC	x	x	x	23*	x
